Screening results as filed in PubChem.
Most compounds without a hit are left out; they make up all but 1.6% or so of the library.
Platelet DG rel – modulates dense granule release in human platelets | human platelet-rich plasma, SFLLRN dense granule ATP release, luminescence | inhibition, %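 (compounds screened at 7.5 µM in platelet-rich plasma)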 | 0.22% of 300,000 active | AID 1663;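 active = mean replicate score, as percent of positive control, at or above 50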
C8 TRAIL sens – sensitizes caspase-8 expressing cells to TRAIL; inhibition (viability loss, TRAIL sensitization), % at 10 µM; AID 624354; 1% of 360,000 active; NB7+C8 cells + TRAIL, ATPlite viability luminescence;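 active = compounds causing at least 50% loss of cell viability in the single-dose screen, relative to plate controls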
STAT3 blocker – STAT3 signaling inhibition | U3A cells, IL-6 STAT3-luciferase reporter, luminescence; host cell line lacks STAT1 | inhibition, % at 5.5 µM | 0.89% of 190,000 active;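 active = inhibition above the mean inhibition across all screened compounds plus 3 SD, cut at about 44% in these data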;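 note: 0% = DMSO only wells and 100% = 100 µM nifuroxazide control wells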
PPC-1+TRAIL kill – compounds killing PPC-1 cancer cells with TRAIL present (potentiator screen, no TRAIL-free arm) | 0.41% of 220,000 active | PPC-1 cells + TRAIL, ATPLite viability luminescence | cell killing (% activity), % at 4 µM or 5 µM;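 active = cell killing above 50% in the first pass at 4 µM, then a duplicate retest at 5 µM averaging 50% or more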;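 note: plate controls were cells with TRAIL plus DMSO for no effect and medium-only wells lacking cells for full effect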
STAT1 blocker – inhibitors of IFN-gamma induced STAT1 signaling; inhibition, % at 5.5 µM; 0.35% of 200,000 active; AID 920; NIH 3T3 STAT1-luciferase reporter, luminescence;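 active = inhibition above a set limit, the mean inhibition across all tested compounds plus 3 SD, cut at about 34% in these data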;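 note: 0% = IFN-gamma with DMSO and 100% = IFN-gamma with 300 µM nifuroxazide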
Numbers without * were called inactive; nt = not tested or not shown.

SMILES | Platelet DG rel | C8 TRAIL sens | STAT3 blocker | PPC-1+TRAIL kill | STAT1 blocker
O=C(Nc1ccc2nc3n(c(=O)c2c1)CCCCC3)c1cc([N+](=O)[O-])ccc1F | -4 | 42 | nt | nt | nt
C[C@@]12CC[C@@H](C3=C(CCC3)C1)N2c1ccccc1 | nt | 0 | nt | nt | nt
COc1cccc(CNC(=O)COC(=O)c2nc(Cl)c(Cl)c(Cl)c2Cl)c1 | nt | 16 | nt | nt | nt
CC1(C(=O)NS(=O)(=O)c2ccccc2Cl)CCN1C(=O)c1ccccc1CCc1ccccc1 (centres undefined) | nt | -1 | nt | nt | nt
CCc1c(C)[nH]c2c(C)cccc2c1=O | 4 | 52* | 12 | 3 | 0
CCCc1ccc(-c2cc(NC(=O)CSc3nnc(N)s3)n(-c3ccccc3)n2)cc1 | 6 | 63* | -16 | 32 | -65
Cc1ccc2c(c1)c1ccc3c(c1n2C)C(=O)C=CC3=O | nt | 58* | nt | 20 | nt
COC(=O)[C@H](CC(C)C)NC(=O)CC[C@H]1O[C@@H](n2ccc(=O)[nH]c2=O)[C@H](O)[C@@H]1O | nt | -18 | nt | nt | nt
OCC1OC(n2cnc3c(NCCc4ccccc4)ncnc32)C(O)C1O (centres undefined) | 70* | 26 | nt | nt | nt
O=C(Nc1nnc(SCC(=O)N2CCCc3ccccc32)s1)c1ccccc1 | -2 | 75* | 24 | 75* | 8
COc1ccc(N=Nc2n(C)c3ccccc3[n+]2C)cc1 | 98* | nt | nt | 92* | nt
S=c1nc[nH]c2c1ncn2C1CCCO1 (centres undefined) | -3 | 73* | nt | 31 | nt
CC(C)(C)NC(=O)C(c1ccc(-c2ccccc2)cc1)N(C[C@H]1CC[C@@H]([C@@H]2CC[C@H](CO)O2)O1)C(=O)c1ccc(C(C)(C)C)cc1 (some centres undefined) | nt | 10 | nt | nt | nt
CC(=O)OCC1OC(n2cc(F)c(=O)[nH]c2=O)C(OC(C)=O)C1OC(C)=O (centres undefined) | -2 | 14 | nt | nt | nt
Cc1nonc1C(=O)N/N=C/c1ccc(O)c(O)c1 | 67* | 15 | -20 | 7 | -28
O=C(Nc1ncc2c(n1)CC(c1ccco1)CC2=O)c1ccccc1 (centres undefined) | 1 | 0 | -5 | 58* | 7
COc1ccc(NC(=O)c2ccccn2)cc1 | 58* | 74* | 77* | 76* | 27
COc1ccc2nc(NC(=O)c3cnccn3)sc2c1 | 7 | 53* | 31 | 30 | -23
NC(COCc1ccccc1)c1csc(Nc2ccc(C(=O)NCCO)cc2)n1 (centres undefined) | nt | -5 | nt | nt | nt
O=C(OCn1ncc(Cl)c(Cl)c1=O)c1ccc(C(F)(F)F)cc1 | 1 | 78* | 14 | 11 | 7
CCOC(=O)c1sc(NC(=O)c2ccccc2OC)nc1C | 12 | 61* | 39 | 28 | -51
O=C(O)c1cc(-c2cc(C(=O)O)c3ccccc3n2)nc2ccccc12 | -4 | nt | nt | nt | nt
CCOc1ccccc1Nc1cc2n(c(=O)n1)CCc1cc(OC)c(OC)cc1-2 | 90* | -12 | nt | nt | nt
O=C(NCc1nnnn1-c1ccc(F)c(F)c1)c1cc2ccccc2o1 | 2 | 2 | nt | nt | nt
COc1ccc(-c2cc3cccc(OC)c3oc2=O)cc1 | 29 | 78* | nt | nt | nt
SMILES | Platelet DG rel | C8 TRAIL sens | STAT3 blocker | PPC-1+TRAIL kill | STAT1 blocker
COc1cccc(NC(=O)c2ccc3c(c2)OCCO3)c1 | 52* | 87* | nt | nt | nt
O=c1c(=NNc2ccccc2Cl)c(=O)c2ccccc12 | nt | 77* | 27 | 17 | -2
CC(C)(C)OC(=O)NCCCCCNC(=O)c1[nH]cnc1C(=O)Nc1cc(Br)ccc1F | nt | 58* | nt | nt | nt
COc1ccc(-c2cn3cccc(C)c3n2)cc1F | 1 | 13 | 4 | 8 | -50
COC(=O)c1cccc(NC(=S)NCCC2=CCCCC2)c1 | -51 | -5 | 53* | 18 | 27
Oc1c(CN2CCCCC2)cc(COCc2ccccc2)c2cccnc12 | 7 | 56* | 1 | 15 | 0
CCCN(CCC)C(=O)C(CCC(=O)O)NC(=O)c1ccccc1 (centres undefined) | -5 | 2 | 1 | -9 | 0
CCOC(=O)Nc1ccc(S(=O)(=O)N2CCOCC2)cc1 | 2 | -14 | 4 | 13 | -2
Cc1ccc(CN2C(=O)CCC2(C)c2nnnn2Cc2ccccc2)cc1 (centres undefined) | nt | 6 | nt | nt | nt
CCc1nc2c(OCCn3cccc3)cccn2c1N(C)C(=O)c1ccccc1F | nt | -14 | nt | nt | nt
Clc1ccc(OCc2nn3c(C4CCCCC4)nnc3s2)cc1 | 4 | 57* | 9 | 7 | 4
O=C(Nc1ccc(F)c(Cl)c1)[C@@H]1O[C@H](CO)[C@H](O)[C@H](O)[C@H]1O | nt | -6 | nt | nt | nt
Cc1nc(C)c(C(=O)OCC(=O)NCc2ccccc2Cl)s1 | nt | 3 | nt | nt | nt
COc1ccc(CCNC(=O)c2cc(S(=O)(=O)N3CCOCC3)cn2C)cc1OC | 51* | 5 | nt | nt | nt
CCOc1ccc2[nH]c3c(N4CCN(c5ccccn5)CC4)ncnc3c2c1 | 3 | 25 | 12 | 12 | 11
O=C1CC(c2ccncc2)c2cc3c(cc2N1)OCCO3 (centres undefined) | 0 | -12 | -6 | 36 | 0
COc1ccc(NC(=O)c2cccc3c2C(=O)c2ccc(-c4ccc(F)cc4OCc4ccccc4)cc2S3(=O)=O)cc1 | nt | 59* | nt | nt | nt
CCOc1cc(NC2CS(=O)(=O)CC2O)c(OCC)cc1NC(=O)c1ccccc1 (centres undefined) | 3 | 51* | -2 | 13 | 1
Cc1cn(CC(=O)NCCN2CCOCC2)c(=O)[nH]c1=O | nt | -7 | nt | nt | nt
O=C(/C=C\Nc1ccc(Br)cc1)c1cccnc1 | 2 | 66* | 14 | 47 | -70
CCOc1ccc(C(=O)O/N=C(\N)c2ccccn2)cc1 | 81* | 93* | nt | nt | nt
O=C(COc1ccc2ccccc2c1Br)Nc1ncn[nH]1 | -1 | 62* | 8 | -10 | -8
COc1ccc(OC(=O)N2C/C(=C/c3ccccc3)C(=O)/C(=C\c3ccccc3)C2)cc1 | nt | 52* | nt | nt | nt
CCOC(=O)c1csc(NC(=O)c2cc3ccccc3o2)n1 | 5 | 25 | nt | 10 | nt
COc1cc(NC(=O)CSc2ncnc3c2cnn3Cc2ccccc2)cc(OC)c1 | -15 | -24 | 21 | 2 | 6
O=C(N=C1SC2CS(=O)(=O)CC2N1c1ccccc1)c1cccc([N+](=O)[O-])c1 (centres undefined) | nt | -17 | nt | nt | nt
O=C(CCl)N1c2ccccc2SCC1c1ccccc1 (centres undefined) | 0 | 83* | nt | nt | nt
Oc1cccc(-c2ccc3nccn3c2)c1 | nt | 7 | nt | nt | nt
CCOC(=O)[C@]12CCC=C1N(Cc1ccccc1)C(=O)[C@H](CC(=O)NCc1ccc(OC)c(OC)c1)C2 | nt | 8 | nt | nt | nt
